Screening data as filed in PubChem.
Shown are actives, neighbours in structure and some others; about 1.3% of the full set was active somewhere.
BJeLR lethal: MLPCN primary cell-based screen for lethality selective to Ras in HRASV12 cells. BJeLR (HRASV12) viability, CellTiter-Glo ATP luminescence, 48 h. inhibition, % (concentration not given with the values). 300,000 tested, 0.17% active. AID 1554, 2009; in the data active = inhibition above about 50%; inconclusive = no clear call, values can overlap the other calls
PfHsp40 rescue: rescue of yeast from PfHsp40 toxicity, primary screen, S. cerevisiae, ATP luminescence; 340,000 tested, 0.68% active; growth rescue, % at 12.5 µM; S. cerevisiae expressing PfHsp40, growth rescue; in the data active = growth rescue above about 28%, passing the limit was not always enough; inconclusive = no clear call, values can overlap the other calls;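 also: yeast W303a lacking pdr1 and pdr3 grown in galactose medium; growth measured after three days at 30 °C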
RN4220 kill: growth inhibition of S. aureus RN4220, primary screen, OD600; inhibition, % (no concentration beside the values); 330,000 tested, 0.33% active; 16 h; in the data active = inhibition above about 85%;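 also: plate controls were untreated cells for no effect and reference antibiotic for full effect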
SARS 3CLpro inh: SARS-CoV 3CLpro protease inhibitors, primary screen, biochemical, quenched FRET | Replicase polyprotein 1ab (Severe acute respiratory syndrome coronavirus), P0C6X7 | recombinant SARS-CoV 3CLpro, quenched FRET peptide cleavage | inhibition, % at 6 µM | 290,000 tested, 0.14% active; in the data active = inhibition above about 12%
ugtP null kill: growth inhibition of ugtP-null S. aureus, primary screen, RN4220 ugtP deletion, OD600; 16 h; growth inhibition, % (concentration not given with the values); 330,000 tested, 0.54% active; AID 1259309, 2017; in the data active = growth inhibition above about 68%;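 also: plate controls were untreated wells for no effect and antibiotic for full effect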
* marks the source's active call; other numbers are inactive results; ? = inconclusive; · = not tested or not shown.

SMILES | BJeLR lethal | PfHsp40 rescue | RN4220 kill | SARS 3CLpro inh | ugtP null kill
Oc1ccccc1N=Cc1ccc[nH]1 | -5.5 | 54.5* | 12.3 | 4.3 | -0.5
O=C(CCN1C(=O)c2ccccc2C1=O)NC(=S)Nc1cccc(Cl)c1 | -1.8 | 66.3* | -2.4 | -1.4 | 7.1
CC(C)C(CN1CCCC1CN1C(N)=NCC1Cc1ccccc1)N1CC(Cc2ccccc2)N(CCc2ccc(Cl)c(Cl)c2)C1=N (stereo unspecified) | · | · | 100.8* | · | 100.4*
COc1ccc(-c2cc(-c3ccccc3)n[nH]2)c(O)c1 | -1.4 | 80.3* | -4.9 | 3.9 | -13.8
COc1ccc(-c2csc(NC(=O)c3ccccc3NS(=O)(=O)c3ccc(F)c(F)c3)n2)cc1 | 16.2 | 9.0 | 89.3* | 7.5 | 85.3
Cc1cccc(NC(=S)NC2CCCCCC2)c1C | -3.0 | 2.8 | 4.3 | 6.3 | 1.1
OCCOCCn1c(C2CCCN2c2nc(-c3ccc(F)cc3)cs2)nc2cc(C(F)(F)F)ccc21 (stereo unspecified) | 0.2 | ? | -5.4 | · | -4.7
O=c1cc(Br)c(O)c(Br)cc1Br | · | 1.0 | 6.9 | · | 3.7
CCC(=O)NC(c1cccs1)c1cc([N+](=O)[O-])c2cccnc2c1O (stereo unspecified) | 16.5 | -0.3 | 95.9* | -2.2 | 98.3*
O=C(O)c1cccc(Cn2cccn2)c1 | -3.6 | -0.3 | 1.5 | 5.2 | 3.2
CC(=O)NC(c1ccccc1)c1cc([N+](=O)[O-])c2cccnc2c1O (stereo unspecified) | 12.0 | 2.3 | 33.6 | -2.5 | 32.9
Cc1ccccc1C=CC(=O)c1ccc([N+](=O)[O-])o1 | · | · | 32.7 | · | 100.6*
Cc1ccc(-c2cc(-c3ccc(C)cc3O)[nH]n2)cc1 | 2.2 | -0.6 | -11.3 | 2.9 | 55.1
CN=c1scc(-c2ccccc2F)n1/N=C/c1ccc(O)c(O)c1O | 10.0 | 30.1* | · | 3.1 | ·
CCCCn1cnc2c(c(-c3ccccc3)c(-c3ccccc3)n2Cc2ccco2)c1=N | 62.3* | · | 1.3 | 6.2 | 0.5
Cc1ccnc2c1ccc1cccnc12 | · | 0.8 | -5.8 | · | 6.3
CC(NS(=O)(=O)c1ccc([N+](=O)[O-])cc1)C(c1cccs1)N1CCOCC1 (stereo unspecified) | 4.2 | -0.4 | 4.1 | -3.8 | 0.8
CC(=Cc1ccccc1)C=C1SC(=S)N(CCCC(=O)Nc2ccc(C(=O)O)cc2)C1=O | · | · | 48.1 | · | 65.8
CCC1(CC)C(=O)NC(=Nc2cccc(C(F)(F)F)c2)NC1=O | -20.0 | 110.6* | 2.5 | -0.1 | 3.3
COc1cccc(NC(=O)c2c(C)cc(C)cc2CC(C)(C)C(=O)O)c1 | 4.4 | 0.5 | -3.9 | -4.0 | -4.9
O=C(Nc1ccccc1N1CCOCC1)c1ccc([N+](=O)[O-])s1 | · | 8.5 | · | · | ·
CN1CCN(S(=O)(=O)c2ccc(Nc3cccc(Cl)c3)c([N+](=O)[O-])c2)CC1 | · | -0.1 | 6.6 | · | 13.2
O=C(NNC(=O)c1cccnc1SCc1cccc([N+](=O)[O-])c1)c1cccnc1 | 3.5 | 1.7 | · | 4.7 | ·
O=C(NCCCNc1ccc(C(F)(F)F)cc1[N+](=O)[O-])c1ccc(Cl)cc1 | 1.3 | 470.6* | 5.2 | 3.4 | -19.8
CCCCCCCNC(=O)C1(CC2CC(c3cccc(Br)c3)=NO2)CCN(C(=O)CCCCCBr)CC1 (stereo unspecified) | 3.1 | 45.1* | · | · | ·
SMILES | BJeLR lethal | PfHsp40 rescue | RN4220 kill | SARS 3CLpro inh | ugtP null kill
O=c1c(-c2c(O)cc(O)c3c(=O)cc(-c4ccc(O)cc4)oc23)c(-c2ccc(O)cc2)oc2cc(O)cc(O)c12 | · | 104.8* | -2.1 | · | 14.0
CC1(C)SC2C(NC(=O)C3(N)CCCCC3)C(=O)N2C1C(=O)O (stereo unspecified) | · | 0.7 | 100.4* | · | 100.6*
Cc1cccc2cc(C3CC(c4cccs4)=NN3S(C)(=O)=O)c(Cl)nc12 (stereo unspecified) | 10.0 | 0.7 | 3.1 | 4.7 | 7.7
Cc1cccc(C)c1NC(=O)CNC(=O)Cc1ccccc1[N+](=O)[O-] | 0.5 | -0.2 | 9.8 | 0.1 | 4.3
CCN(CC)C(=O)c1ccc(NC(=O)Nc2ccccc2F)cc1 | 54.9* | -3.3 | -7.0 | 2.2 | -10.9
CCCCNc1c(-c2ccc(-c3cccc(Cl)c3)cc2)nc2ccccn12 | -2.0 | 207.3* | 1.0 | · | -35.0
COc1ccc(C)cc1NC(=O)COC(=O)c1ccc([N+](=O)[O-])o1 | 5.4 | 76.7* | 6.9 | -1.9 | 0.1
COc1cc(OC)cc(-c2sc3ccc(OC)cc3c2-c2ccc(O)cc2)c1 | · | ? | 99.5* | · | 100.4*
O=c1[nH]sc2cc(F)ccc12 | 0.0 | 0.7 | 98.1* | -1.1 | 87.4*
COCc1cc(=O)n2[nH]cc(-c3ccccc3)c2n1 | 11.9 | -0.9 | 5.6 | 0.5 | 1.5
O=C(/C=C/c1ccc(F)cc1)NC(=S)Nc1ccccc1 | 0.8 | 0.5 | -0.4 | 0.8 | 5.0
CC(C)CC1CN=C(N)N1CC1CCCN1CC(C)N1CC(Cc2ccccc2)N(CCc2ccc(Cl)c(Cl)c2)C1=N (stereo unspecified) | · | · | 100.8* | · | 100.5*
CCCc1cc(=O)n2[nH]cc(-c3ccc(Cl)cc3)c2n1 | 11.6 | -0.2 | 99.2* | -1.9 | 98.6*
O=C(NCCO)C1COc2ccccc2O1 (stereo unspecified) | -1.9 | -0.6 | 2.7 | 0.5 | -3.0
COc1ccc(N(C(=O)CCl)C(C(=O)NCCc2ccccc2)c2cccs2)cc1 (stereo unspecified) | 113.8* | -0.5 | 15.7 | 11.5 | -10.4
CCC(CO)NCc1ccc(OC2CCCC2)cc1 (stereo unspecified) | 5.1 | 0.6 | 1.4 | -5.4 | 2.4
O=C(CCCc1ccccc1)Nc1ccc(Br)cc1F | 7.5 | 1.6 | 0.4 | -6.7 | 10.4
Cc1ccc(C)c(NS(=O)(=O)c2ccc(NC(=O)CSc3ccc(Cl)cc3)cc2)c1 | -6.0 | -1.6 | -2.5 | 0.3 | -25.3
Cc1cccc2cc(C#N)c(SCC(=O)N3CC(=O)Nc4ccccc43)nc12 | 53.9* | -0.1 | -1.7 | 0.5 | 5.0
Cc1cccc(Oc2cc([N+](=O)[O-])cc3c2C(=O)Nc2ccccc2O3)c1 | 2.5 | -0.3 | 98.2* | -3.4 | 97.3*
CC1C(=O)C(C)C(c2cccc(Br)c2)NC1c1cccc(Br)c1 (stereo unspecified) | 3.3 | 1.6 | -7.4 | -3.3 | 27.4
COC(=O)c1ccc(NC(C(=O)OC)C(C)C)c([N+](=O)[O-])c1 (stereo unspecified) | 8.1 | 50.1* | · | -4.6 | ·
c1ccc(CCNc2ccnc3cc4ccccc4cc23)cc1 | 22.0 | 188.9* | 58.0 | 2.0 | 8.5
Cc1ccc(-n2c(SCC(=O)N3CCN(c4ccccn4)CC3)nnc2N2CCCC2)cc1 | · | 2.0 | 3.1 | · | -0.9
CCOc1ccc(S(=O)(=O)Nc2cc(SCC(=O)O)c(O)c3ccccc23)cc1 | 5.2 | 1.0 | 15.2 | 7.2 | -2.3
Oc1ccccc1-c1cc(-c2ccc(F)cc2)n[nH]1 | -6.9 | 170.2* | -4.4 | 3.5 | 8.5
CC(C)NC(=O)CC1C(=O)N(Cc2ccccc2)C(C)c2nc3ccccc3n21 (stereo unspecified) | 2.3 | 1.2 | 5.2 | 5.0 | 1.0
O=C(NC(=S)N(CCc1ccccc1)CCc1ccccc1)c1ccco1 | 5.7 | 186.8* | 25.8 | 5.9 | 4.3
